We go through four compounds from PubChem BioAssay (EPA / NIEHS).

Conditions in all cases: mRNA level, 48 h; actives raise or lower the signal
Read-out in assay [1]: Apoptosis regulator Bcl-2 (Homo sapiens) (UniProt P10415)
The assay is described as follows: LTEA_HepaRG_BCL2: Life Technologies and Expression Analysis (LTEA) Assay for Bcl-2 gene using HepaRG (AID 2283475). The gist of the method:
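Plated human HepaRG cells are exposed to test chemicals for 48 h across eight concentrations from 100 uM downward in half-log steps (0.5% DMSO). BCL2 expression is then measured by qRT-PCR with housekeeping normalisation and fitted bidirectionally against vehicle.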

Read-out in assay [2]: Bcl-2 (BID) gene, BID (gene 637)
The assay is described as follows: LTEA_HepaRG_BID: Life Technologies and Expression Analysis (LTEA) Assay for Bcl-2 (BID) gene using HepaRG (AID 2283476). The gist of the method: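 Cells are plated, cultured 48 h, switched to serum-free induction medium, then dosed 48 h (100 uM top, half-log steps, 0.5% DMSO). RNA is isolated and BID expression read by qRT-PCR.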

Read-out in the next assay: Caspase-3 (Homo sapiens) (UniProt P42574)
The assay is described as follows: LTEA_HepaRG_CASP3: Life Technologies and Expression Analysis (LTEA) Assay for cysteine-aspartic acid protease (CASP3) using HepaRG (AID 2283477). The gist of the method: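 In HepaRG liver cells dosed for 48 h at up to 100 uM (eight-point, duplicate), CASP3 expression changes are scored by qRT-PCR. Activity is fitted in both directions with 0.5% DMSO as baseline.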

Read-out in assay [3]: Cytochrome P450 (CYP24A1), CYP24A1 (gene 1591)
The assay can be described thus: LTEA_HepaRG_CYP24A1: Life Technologies and Expression Analysis (LTEA) Assay for Cytochrome P450 (CYP24A1) using HepaRG (AID 2283478). The gist of the method: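 Human liver HepaRG cultures receive each chemical for 48 h across an eight-point half-log series topping at 100 uM in 0.5% DMSO. Induction or suppression of CYP24A1 mRNA is scored relative to vehicle after housekeeping-gene normalization.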

Read-out in assay [4]: Cytochrome P450 (CYP1A2), CYP1A2 (gene 1544)
The assay is described as follows: LTEA_HepaRG_CYP1A2: Life Technologies and Expression Analysis (LTEA) Assay for Cytochrome P450 (CYP1A2) using HepaRG (AID 2283479). A digest of the protocol: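 Assesses CYP1A2 mRNA in human HepaRG liver cells after 48 h chemical exposure at up to 100 uM. Values come from qRT-PCR with bidirectional curve fitting relative to DMSO.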

Read-out in assay [5]: cysteine-aspartic acid protease (CASP8), CASP8 (gene 841)
The assay is described as follows: LTEA_HepaRG_CASP8: Life Technologies and Expression Analysis (LTEA) Assay for cysteine-aspartic acid protease (CASP8) using HepaRG (AID 2283480). The gist of the method:
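qRT-PCR readout of CASP8 mRNA, normalized to three housekeeping genes, after 48 h chemical exposure of HepaRG cells; 8-point half-log series, top 100 uM, 0.5% DMSO vehicle. Bidirectional curve fitting against DMSO baseline.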

Read-out in assay [6]: Cytochrome P450 (CYP2B6), CYP2B6 (gene 1555)
The assay can be described thus: LTEA_HepaRG_CYP2B6: Life Technologies and Expression Analysis (LTEA) Assay for Cytochrome P450 (CYP2B6) using HepaRG (AID 2283481). A digest of the protocol: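 Using 48 h treatment of HepaRG cells in serum-free induction medium, concentrations spanned half-log steps from 100 uM in 0.5% DMSO vehicle. CYP2B6 mRNA induction or loss is scored by qRT-PCR against DMSO.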

Read-out in assay [7]: Cytochrome P450 2C19 (Homo sapiens) (UniProt P33261)
The assay can be described thus: LTEA_HepaRG_CYP2C19: Life Technologies and Expression Analysis (LTEA) Assay for CYP2C19 using HepaRG (AID 2283482). The gist of the method: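 Human HepaRG liver cells received test chemicals for 48 h (highest 100 uM, half-log dilutions in 0.5% DMSO). CYP2C19 mRNA induction or loss is read by multiplexed qRT-PCR and fitted in both directions versus vehicle.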

Read-out in a further assay: CYP2C8 (gene 1558)
The assay is described as follows: LTEA_HepaRG_CYP2C8: Life Technologies and Expression Analysis (LTEA) Assay for CYP2C8 using HepaRG (AID 2283483). The gist of the method: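 HepaRG (human liver line), 48 h chemical exposure, 8-pt half-log series from 100 uM, 0.5% DMSO vehicle. Readout: CYP2C8 transcript by qRT-PCR, housekeeping-normalized. Bidirectional fit vs DMSO baseline.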

Read-out in the next assay: CYP2C9 (gene 1559)
The assay is described as follows: LTEA_HepaRG_CYP2C9: Life Technologies and Expression Analysis (LTEA) Assay for CYP2C9 using HepaRG (AID 2283484). The gist of the method: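 HepaRG, 48 h dosing, 8-pt half-log series, top 100 uM, 0.5% DMSO vehicle. Read-out: CYP2C9 transcript by TaqMan qRT-PCR, housekeeping-normalized (ACTB/GAPDH/POLR2A). Gain or loss fitted vs DMSO baseline.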

Read-out in a further assay: CYP4A11 (gene 1579)
The assay is described as follows: LTEA_HepaRG_CYP4A11: Life Technologies and Expression Analysis (LTEA) Assay for CYP4A11 using HepaRG (AID 2283486). The gist of the method:
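Readout is CYP4A11 mRNA induction or suppression (qRT-PCR, ACTB/GAPDH/POLR2A normalization) in human HepaRG cells after 48 h chemical treatment, concentrations to 100 uM in 0.5% DMSO, fitted bidirectionally against vehicle.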

Read-out in assay [8]: Cytochrome P450 3A4 (Homo sapiens) (UniProt P08684)
The assay can be described thus: LTEA_HepaRG_CYP3A4: Life Technologies and Expression Analysis (LTEA) Assay for CYP3A4 using HepaRG (AID 2283487). A digest of the protocol: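 HepaRG, 48 h exposure, 8-pt CRC from 100 uM (half-log), 0.5% DMSO, duplicates; serum-free induction medium. Readout: CYP3A4 mRNA, qRT-PCR, ACTB/GAPDH/POLR2A normalization. Bidirectional fit vs DMSO.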

Read-out in assay [9]: DNA damage-inducible transcript 3 (DDIT3), DDIT3 (gene 1649)
The assay is described as follows: LTEA_HepaRG_DDIT3: Life Technologies and Expression Analysis (LTEA) Assay for DNA damage-inducible transcript 3 (DDIT3) using HepaRG (AID 2283488). A digest of the protocol: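 Cells are human HepaRG liver cells treated for 48 h with eight half-log concentrations up to 100 uM in 0.5% DMSO. Transcript levels come from qRT-PCR normalized to three housekeeping genes, with activity fitted in both directions relative to vehicle.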

Read-out in assay [10]: Pro-epidermal growth factor (Homo sapiens) (UniProt P01133)
The assay can be described thus: LTEA_HepaRG_EGF: Life Technologies and Expression Analysis (LTEA) Assay for Epidermal growth factor (EGF) using HepaRG (AID 2283489). The gist of the method:
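EGF expression changes in human HepaRG cells are scored by bidirectional fitting relative to 0.5% DMSO controls. Chemicals are tested at eight half-log concentrations up to 100 uM for 48 h in serum-free induction medium.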

Read-out in assay [11]: Early growth response protein 1 (EGR1) transcription factor, EGR1 (gene 1958)
The assay can be described thus: LTEA_HepaRG_EGR1: Life Technologies and Expression Analysis (LTEA) Assay for Early growth response protein 1 (EGR1) transcription factor using HepaRG (AID 2283490). A digest of the protocol: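 HepaRG, 48 h exposure, 8-pt half-log series from 100 uM, 0.5% DMSO vehicle; EGR1 transcript by TaqMan qRT-PCR (Fluidigm array), housekeeping-normalized; bidirectional fit relative to DMSO baseline.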

Read-out in assay [12]: Ezrin (EZR), EZR (gene 7430)
The assay is described as follows: LTEA_HepaRG_EZR: Life Technologies and Expression Analysis (LTEA) Assay for Ezrin (EZR) using HepaRG (AID 2283491). The gist of the method:
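Read-out is EZR transcript level by qRT-PCR, normalized to three housekeeping genes and fitted bidirectionally against the DMSO control. Human HepaRG cells received test chemicals for 48 h at eight half-log concentrations up to 100 uM in 0.5% DMSO.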

Read-out in assay [13]: Cytochrome P450 3A7 (Homo sapiens) (UniProt P24462)
The assay is described as follows: LTEA_HepaRG_CYP3A7: Life Technologies and Expression Analysis (LTEA) Assay for CYP3A7 using HepaRG (AID 2283492). A digest of the protocol:
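Cells were thawed, plated, cultured 48 h, then treated for a further 48 h with chemicals (eight-point half-log series from 100 uM, 0.5% DMSO). RNA was isolated and CYP3A7 expression quantified by qRT-PCR normalised to ACTB, GAPDH and POLR2A.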

Read-out in the next assay: CYP3A5 (gene 1577)
The assay can be described thus: LTEA_HepaRG_CYP3A5: Life Technologies and Expression Analysis (LTEA) Assay for CYP3A5 using HepaRG (AID 2283493). A digest of the protocol: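 Human HepaRG hepatic cells receive 48 h chemical treatment at eight concentrations (half-log steps from 100 uM) in 0.5% DMSO. Expression of CYP3A5 is quantified by Fluidigm qRT-PCR and normalized to three reference genes.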

Read-out in assay [14]: Fatty Acid-Binding Protein 1 (FABP1), FABP1 (gene 2168)
The assay is described as follows: LTEA_HepaRG_FABP1: Life Technologies and Expression Analysis (LTEA) Assay for Fatty Acid-Binding Protein 1 (FABP1) using HepaRG (AID 2283494). A digest of the protocol: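 qRT-PCR readout of FABP1 transcript (normalized to three housekeeping genes) after 48 h chemical exposure of HepaRG cells; eight concentrations, half-log steps, max 100 uM, 0.5% DMSO vehicle; gain or loss fitted relative to DMSO baseline.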

Read-out in a further assay: CYP2E1 (gene 1571)
The assay is described as follows: LTEA_HepaRG_CYP2E1: Life Technologies and Expression Analysis (LTEA) Assay for CYP2E1 using HepaRG (AID 2283485). The gist of the method: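 Readout is qRT-PCR of CYP2E1 mRNA, normalized to three housekeeping genes and fitted bidirectionally against 0.5% DMSO. HepaRG cells were dosed 48 h at eight concentrations, highest 100 uM with half-log dilutions.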

Active and inactive are the calls of the source. How the source made its calls: active means hit-call score of the fitted dose curve at least 0.9, where 1 is the maximum; inactive means score below 0.9.

Sequence of Apoptosis regulator Bcl-2 (Homo sapiens) (P10415 whole entry, looked up): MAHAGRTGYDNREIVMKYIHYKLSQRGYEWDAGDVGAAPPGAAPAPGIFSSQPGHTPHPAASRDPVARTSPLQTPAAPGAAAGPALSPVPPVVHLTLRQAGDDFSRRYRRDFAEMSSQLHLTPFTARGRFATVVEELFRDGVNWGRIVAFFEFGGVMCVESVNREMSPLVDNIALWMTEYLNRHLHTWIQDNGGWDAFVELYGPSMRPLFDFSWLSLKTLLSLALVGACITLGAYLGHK
Sequence of Caspase-3 (Homo sapiens) (P42574 whole entry, looked up): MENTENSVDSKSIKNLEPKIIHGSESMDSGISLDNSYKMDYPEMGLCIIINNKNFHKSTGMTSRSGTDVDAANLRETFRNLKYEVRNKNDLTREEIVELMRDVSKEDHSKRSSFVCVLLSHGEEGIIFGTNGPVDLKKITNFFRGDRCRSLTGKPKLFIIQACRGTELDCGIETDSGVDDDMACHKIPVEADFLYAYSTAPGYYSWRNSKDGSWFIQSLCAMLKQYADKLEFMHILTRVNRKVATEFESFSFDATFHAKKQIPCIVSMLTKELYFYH
Sequence of Cytochrome P450 3A4 (Homo sapiens) (P08684 whole entry, looked up): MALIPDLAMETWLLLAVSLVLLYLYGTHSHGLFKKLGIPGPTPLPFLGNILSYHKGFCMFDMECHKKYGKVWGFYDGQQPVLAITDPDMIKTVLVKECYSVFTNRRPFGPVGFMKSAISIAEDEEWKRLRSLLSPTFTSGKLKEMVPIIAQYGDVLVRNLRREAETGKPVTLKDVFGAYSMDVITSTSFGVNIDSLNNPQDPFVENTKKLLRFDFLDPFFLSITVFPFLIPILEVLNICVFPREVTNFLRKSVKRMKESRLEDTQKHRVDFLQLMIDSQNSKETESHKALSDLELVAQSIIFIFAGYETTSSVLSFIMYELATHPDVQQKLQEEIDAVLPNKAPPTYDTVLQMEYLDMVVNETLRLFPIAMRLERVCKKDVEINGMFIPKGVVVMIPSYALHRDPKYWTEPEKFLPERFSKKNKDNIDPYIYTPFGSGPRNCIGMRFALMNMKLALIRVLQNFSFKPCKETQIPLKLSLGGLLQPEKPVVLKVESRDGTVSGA
Sequence of Cytochrome P450 2C19 (Homo sapiens) (P33261 whole entry, looked up): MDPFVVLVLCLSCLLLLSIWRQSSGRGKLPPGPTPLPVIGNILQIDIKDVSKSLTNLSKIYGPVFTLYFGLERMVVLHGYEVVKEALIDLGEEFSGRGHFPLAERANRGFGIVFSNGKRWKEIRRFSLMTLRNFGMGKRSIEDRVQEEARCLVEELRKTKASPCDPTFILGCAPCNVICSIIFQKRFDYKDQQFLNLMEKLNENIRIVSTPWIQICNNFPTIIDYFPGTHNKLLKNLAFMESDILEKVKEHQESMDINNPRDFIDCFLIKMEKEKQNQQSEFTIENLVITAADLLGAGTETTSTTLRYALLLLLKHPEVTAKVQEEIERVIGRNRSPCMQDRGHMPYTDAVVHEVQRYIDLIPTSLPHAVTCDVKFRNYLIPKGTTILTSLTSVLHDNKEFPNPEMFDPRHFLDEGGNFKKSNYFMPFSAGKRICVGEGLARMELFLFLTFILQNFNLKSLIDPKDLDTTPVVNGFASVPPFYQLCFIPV
Sequence of Cytochrome P450 3A7 (Homo sapiens) (P24462 whole entry, looked up): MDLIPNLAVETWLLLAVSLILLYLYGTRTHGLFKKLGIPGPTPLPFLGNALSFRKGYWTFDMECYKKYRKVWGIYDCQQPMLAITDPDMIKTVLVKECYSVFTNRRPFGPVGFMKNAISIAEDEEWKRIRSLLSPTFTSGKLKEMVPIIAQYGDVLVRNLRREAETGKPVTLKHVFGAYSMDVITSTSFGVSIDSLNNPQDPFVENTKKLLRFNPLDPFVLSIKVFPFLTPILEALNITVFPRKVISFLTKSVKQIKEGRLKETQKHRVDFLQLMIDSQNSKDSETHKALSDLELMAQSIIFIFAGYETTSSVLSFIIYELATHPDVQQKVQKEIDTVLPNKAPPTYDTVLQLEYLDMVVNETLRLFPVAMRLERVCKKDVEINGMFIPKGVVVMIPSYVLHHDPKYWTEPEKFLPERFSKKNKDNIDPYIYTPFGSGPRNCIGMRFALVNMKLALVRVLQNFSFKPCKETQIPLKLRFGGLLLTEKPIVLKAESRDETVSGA

The AC50 is the concentration at which the activity in the assay is half-maximal. As to `O=c1[nH]sc2ccccc12`, the compound was classed as inactive (in assay [1]; in assay [2]; with Caspase-3 (Homo sapiens); in [3]; in assay [5]; in assay [6]). For the same compound, the compound was classed as inactive (in [7]; with CYP2C8 (gene 1558); in the assay with CYP2C9 (gene 1559); in the assay with CYP4A11 (gene 1579); in assay [8]; in assay [9]). In addition, the compound was classed as inactive (in assay [10]; in assay [11]; in assay [12]; in [13]; with CYP3A5 (gene 1577); in assay [14]). Besides, in [4], the AC50 was 80.3 µM (active).

For `CCOC(=O)O[C@H](C)OC(=O)c1ccc2c(c1)cc(C(=O)NC1CCN(C(C)C)CC1)n2Cc1cc(-c2ccc(Cl)s2)on1`, the compound was classed as inactive (in [1]; in assay [2]; with Caspase-3 (Homo sapiens); in assay [3]; in assay [6]; in assay [7]). Moreover, the result (with CYP2C8 (gene 1558); with CYP2C9 (gene 1559); in assay [8]; in assay [9]; in assay [10]; in assay [11]) was inactive. The outcome (in assay [12]; with CYP3A5 (gene 1577); in [14]) was inactive. In addition, the results for the AC50 (in [4]; with CYP4A11 (gene 1579)) were 69.7 µM (active) and 47.2 µM (active), respectively.

For the compound `CC(C)(O)c1ccc(CNC(=O)c2cccnc2Oc2ccc3nonc3c2)cc1`, the compound was called inactive (in assay [1]; in [2]; with Caspase-3 (Homo sapiens); in [3]; in assay [5]; in the assay with CYP2C9 (gene 1559)). For the same compound, the compound was called inactive (with CYP4A11 (gene 1579); in assay [9]; in assay [10]; in [11]; in assay [12]; in the assay with CYP3A5 (gene 1577)). In [14], the compound was classed as inactive. For the same compound, the AC50 in [4] is 50 µM (active); in assay [6] it was 0.987 µM (active); in assay [7], 12.1 µM (active); with CYP2C8 (gene 1558) it was 13 µM (active); with CYP2E1 (gene 1571), 34.2 µM (active); in [8], 8.42 µM (active).

Consider `CCO[Si](CCCNC(N)=O)(OCC)OCC`, for which the compound was classed as inactive (in assay [1]; in [2]; in the assay with Caspase-3 (Homo sapiens); in assay [3]; in assay [6]; in assay [7]). In addition, the compound was called inactive (in the assay with CYP2C8 (gene 1558); with CYP2C9 (gene 1559); with CYP4A11 (gene 1579); in assay [8]; in assay [9]; in assay [10]). Moreover, the compound was called inactive (in assay [11]; in [12]; with CYP3A5 (gene 1577); in assay [14]).
